Source: PubChem BioAssay
ALDH1A1 inh – qHTS Assay for Inhibitors of Aldehyde Dehydrogenase 1 (ALDH1A1); Aldehyde dehydrogenase 1A1 (Homo sapiens), P00352; Purified ALDH1A1, NADH fluorescence, propionaldehyde substrate; Potency, µM (titrated, usually from 75.3 µM), actives largely listed as inhibitors; hit rate 7.3% among 220,000; AID 1030, 2008; active means well fitted inhibition curve with a large enough effect, not every such curve was filed as active; inconclusive means small, poorly fitted or top-dose-only effect, or another doubt; inactive means no such curve, though single readings can be large or run the other way
VP16 counter – VP16 counterscreen qHTS for inhibitors of ROR gamma transcriptional activity. Drosophila S2 Gal4-VP16 UAS-luciferase, luminescence, 20 h. Potency, µM (titrated, usually from 53.6 µM), usual class: inhibitors. hit rate 3.5% among 310,000. AID 2546, 2010;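 further: Gal4-VP16 expression switched on by copper sulfate through the metallothionein promoter; nearly all actives have a fitted effect of over 50% in size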
RORgamma inh – qHTS for inhibitors of ROR gamma transcriptional activity; Nuclear receptor ROR-gamma (Mus musculus), P51450; Drosophila S2 Gal4-RORgamma UAS-luciferase reporter, 20 h; Potency, µM (series often up to 53.6 µM), hits mostly inhibitors; hit rate 5.4% among 310,000; AID 2551, 2010; further: nearly all actives have a fitted effect of over 60% in size
Target sequence (P51450 whole entry, looked up, the tested form may be a part): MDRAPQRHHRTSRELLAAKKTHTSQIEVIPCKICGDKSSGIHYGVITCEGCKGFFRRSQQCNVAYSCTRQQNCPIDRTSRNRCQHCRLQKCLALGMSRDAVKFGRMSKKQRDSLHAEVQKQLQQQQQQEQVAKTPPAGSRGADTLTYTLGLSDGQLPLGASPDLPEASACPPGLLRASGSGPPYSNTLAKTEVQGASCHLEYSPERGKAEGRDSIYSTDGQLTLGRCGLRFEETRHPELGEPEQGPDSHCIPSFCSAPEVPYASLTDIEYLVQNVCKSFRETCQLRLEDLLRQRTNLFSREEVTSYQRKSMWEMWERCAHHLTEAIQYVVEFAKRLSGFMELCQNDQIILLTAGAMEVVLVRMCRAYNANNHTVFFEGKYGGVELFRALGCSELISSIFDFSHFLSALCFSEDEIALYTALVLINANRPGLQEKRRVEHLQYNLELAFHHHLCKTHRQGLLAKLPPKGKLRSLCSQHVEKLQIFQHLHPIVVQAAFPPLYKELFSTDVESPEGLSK
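Stably transfected Drosophila Schneider cells are the test system, with ROR gamma fused to Gal4 and luciferase under UAS control; luminescence is read after 20 hr of 700 uM copper sulfate induction at ambient temperature.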
Sfp PPTase inh – qHTS Assay for Inhibitors of Bacillus subtilis Sfp phosphopantetheinyl transferase (PPTase) | 4'-phosphopantetheinyl transferase ffp (Bacillus subtilis), Q9F4F7 | Biochemical Sfp PPTase activity, qHTS | Potency, µM, most hits filed as inhibitors | hit rate 3.5% among 310,000 | AID 1490, 2009;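 further: the enzyme is Sfp with the accession as filed and its product quenches rhodamine fluorescence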
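Reaction rates are the 30-min fluorescence difference (ex 525, em 598 nm) in wells containing 15 nM Sfp, 5 uM rhodamine-CoA and 12.5 uM BHQ-2-YbbR at pH 7.6 with 10 mM MgCl2.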
PLK1 PBD inh – qHTS for Inhibitors of PLK1-PDB (polo-like kinase 1 - polo-box domain): Primary Screen; Serine/threonine-protein kinase PLK1 (Homo sapiens), P53350; Plk1 PBD binding of FITC phosphopeptide, fluorescence polarization; Potency, µM, most hits filed as inhibitors; hit rate 2.8% among 360,000; further: series mostly up to about 57 µM; nearly all actives have a fitted effect of over 65% in size
Numbers stand for hits; n = inactive; u = inconclusive; x = not tested or not shown; [ ] = remark or other dose. Shown are actives, neighbours in structure and some others; about 12% of the full set was active somewhere. Unless noted, the call rests on the fitted dose curve; in most records, active means well fitted curve in the direction sought with a large enough effect; inconclusive means small, poorly fitted or top-dose-only effect, or another doubt; inactive means no such curve, though single readings can be large; an effect the other way counts as inactive or inconclusive.

SMILES | ALDH1A1 inh | VP16 counter | RORgamma inh | Sfp PPTase inh | PLK1 PBD inh
FC(F)(F)c1nc(SCc2ccc(Cl)cc2)n[nH]1 | n[13.5 µM] | x | x | x | x
COC(=O)C1=C(C)NC=C([N+](=O)[O-])C1c1ccc(OC)cc1 (stereo unspecified) | n | n | n | 14.1µM | n
Nc1nc(SCC(=O)NCCCN2CCOCC2)nc2sc3c(c12)CCC3 | u | n | n | 28.2µM | u
COc1ccc(-c2nc3ccccc3[nH]2)cc1 | u | 8.9µM | 7.9µM | n | n
N=C(N)SCc1ccc(Cl)cc1Cl (tested in a mixture with another compound) | n[13.5 µM] | x | x | x | x
O=c1cc2c(=O)oc3cc(O)c(O)oc3c2c(O)c1O | n | n | n | 5µM | u
COc1ccc(C(C)(C)C)cc1NC(=O)c1ccoc1C | n | u | 2.24µM | n | n
C[C@H]1[C@@H](Cc2cc(Cl)cc(Cl)c2)N(c2ccccc2)c2ccccc2CN1Cc1ccccc1 | x | x | x | x | n
Cc1ccccc1N1CCN(c2ccccc2NC(=O)/C=C\C(=O)O)CC1 | x | x | x | x | n
Cc1c(Cl)cccc1NC(=S)NCC(c1cccnc1)N(C)C (stereo unspecified) | n | n | n | n | n
CN(C)Cc1ccccc1-c1cncnc1Nc1ccccc1 | u | n | n | n | x
CC(C)n1c(-c2ccccc2F)n[nH]c1=S | n | 11µM | 3.2µM | n | n
CC1(C(=O)Nc2ccc3c(c2)OCCO3)CN(S(C)(=O)=O)CC(=O)N1CCc1c[nH]c2ccccc12 (stereo unspecified) | x | x | x | x | n
CN(C)C(=O)c1ccc(-c2ccc3ncnc(N4CCNCC4)c3c2)cc1 | n | n | n | n | x
C/C(CC(=O)NC1CCCC1)=N\NC(=O)Cc1cccs1 | n | n | n | n | n
O=Cc1ccccc1OCCCOc1cccc2cccnc12 | x | n | n | n | n
CCOC(=O)c1c(NC(=O)COC(=O)c2ccc(Cl)nc2)sc(C)c1C | x | x | x | x | n
Cn1cnnc1SC1CCCCC1NS(=O)(=O)c1ccc(Cl)cc1 (stereo unspecified) | 13µM | n | n | n | n
S=c1[nH]nc(-c2ccc3ccccc3n2)n1-c1cc(Cl)cc(Cl)c1 | u | 2.2µM | 0.79µM | n | n
Cc1c(C(C)NC(=O)c2cc(COc3cccc4cnccc34)on2)cnn1C (stereo unspecified) | x | 12.6µM | n | n | n
COc1ccc(NC(=O)c2ccncc2)cc1S(=O)(=O)N1CCCCC1 | x | x | x | x | n
Cc1cccc(C)c1NC(=O)Nc1cccs1 | n | n | n | 56µM | n
CC(=O)Nc1cc(-c2ccccc2N(C)C)cn2c(-c3cccc(C(F)(F)F)c3)cnc12 | x | x | x | x | n
CC(=O)c1sc(N/N=C2\CC3CCC2(C)C3(C)C)nc1C (stereo unspecified) | u | n | n | 28µM | u
COc1ccc(S(=O)(=O)N2CC=C(C(=O)Nc3ccc(NC(C)=O)cc3)CC2)cc1 | n | n | n | n | n
SMILES | ALDH1A1 inh | VP16 counter | RORgamma inh | Sfp PPTase inh | PLK1 PBD inh
CC(C)C1S/C(=N/N=C/c2cccs2)NC1=O (stereo unspecified) | u | 0.89µM | 0.32µM | n | n
COc1ccccc1/C=C/C(=O)Nc1ccc2c(c1)OCCO2 | u | n | 1.6µM | n | n
CN(Cc1ccnc2ccccc12)C(=O)C1CCC(=O)N(Cc2ccccc2F)C1 (stereo unspecified) | x | n | n | n | n
C=C1CCN(C(Cc2ccccc2)C(=O)NCc2ccc(Cl)c(Cl)c2)S(=O)(=O)c2ccccc21 (stereo unspecified) | x | n | n | n | x
Cc1cc(-c2ccco2)c(C#N)c2nc3ccccc3n12 | u | u | u | 50.1µM | n
CC[C@H](C)[C@H](NC(=O)[C@H](C)NC(=O)[C@@H](N)C(C)C)C(=O)N[C@H](C(=O)N[C@H](C(=O)N[C@@H](CC(C)C)C(=O)N[C@H](C(=O)N[C@@H](CCCCN)C(=O)O)C(C)C)C(C)C)[C@@H](C)O | x | n | n | n | x
Cc1cc(C)cc(NC(=O)CCn2cnc3cc(C)c(C)cc32)c1 | n | n | n | n | n
NC(=S)N/N=C/c1ccc(-c2cc(Cl)ccc2Cl)o1 | u | 2.82µM | 1.26µM | n | n
CCCn1c2ccccc2c2nnc(SC(CC)C(=O)Nc3sc4c(c3C#N)CCCC4)nc21 (stereo unspecified) | 28µM | n | n | n | n
CCc1nc2ccc(C(=O)N(C)Cc3ccco3)cn2c1N(CC)C(=O)NCCc1ccccc1 | x | x | x | x | n
CC1(C)CC(=O)C(Br)=C(O)C1 | u | n | n | n | u
N#Cc1ccc(CN(Nc2ccccc2)c2ccccc2)cc1 | x | x | x | x | n
CCC(C)[C@H](NC(=O)[C@@H]1Cc2ccccc2CN1)C(=O)Nc1ccc2c(c1)OCO2 (stereo partly specified) | x | n | n | n | n
Cc1ccc(S(=O)(=O)N2[C@@H](c3ccc(C(C)(C)C)cc3)C(C(=O)O)=CC[C@H]2c2cccc(Cl)c2)cc1 | x | x | x | x | 21µM
CC(OC(=O)/C(C#N)=C/c1ccco1)C(=O)N(C)c1ccccc1 (stereo unspecified) | x | x | x | x | n
O=C1C=C(NCc2ccccc2)c2ccccc2C1=O | u | u | 16µM | 22µM | u
Cc1cccc(C)c1NC(=S)NC(=O)c1ccccc1F | n | 6.3µM | 4.5µM | n | n
O=C(c1ccccc1)N1CCN(C2CCCCCC2)CC1 | n | n | n | n | n
O=C(NC1CCCCCC1)C(=S)NCc1ccccc1 | 25.1µM | n[10 µM] | n | 56.2µM | 21.2µM
COc1cccc(C(c2nnnn2Cc2ccccc2)N2CCN(C3CCCC3)CC2)c1OC (stereo unspecified) | u | n | n | n | n
CC(C)c1ccc(-n2cccc2/C=C2/C(=N)N3C=CSC3=NC2=O)cc1 | n | 16µM | 7.1µM | n | n
Brc1ccccc1-c1nnc(CSc2nnnn2-c2ccccc2)o1 | 10µM | n | n | u | n
Cc1ccc(-c2nc3ccccc3o2)cc1NC(=S)NC(=O)/C=C/c1ccco1 | n | u | 2µM | n | n
CCOc1ccc(N2C(=O)CC(SCC(=O)O)C2=O)cc1 (stereo unspecified) | u | n | n | n | n
COc1ccccc1Nc1nc(N)nc(CN2CCC(C)CC2)n1 | n | n[10 µM] | u | n | n
SMILES | ALDH1A1 inh | VP16 counter | RORgamma inh | Sfp PPTase inh | PLK1 PBD inh
O=C(Cc1ccccc1)N1CCN(c2ccc([N+](=O)[O-])cc2)CC1 | x | n | n | n | n
CC12CC(O)C3C(CCC4=CC(=O)CCC43C)C1CCC2=CCO (stereo unspecified) | x | x | x | x | n
NC(=O)/C(=N\OC(=O)c1ccco1)c1nc(-c2ccc(Br)cc2)cs1 | 13µM | u | 4.5µM | n | 5.3µM
CCOC(=O)c1c(C)n(C)c2cc(Br)c(O)c(O)c12 | x | n | n | 79.4µM | n
Cc1ccccc1NC(=O)NCc1ccccn1 | x | x | x | x | n
COc1cccc(N2CCN(C(=O)c3ccc(CSc4nc5ccncc5[nH]4)cc3)CC2)c1 | 22µM | n | n | n | n
CCCC(c1nnnn1CC(=O)OCC)N(Cc1cc2c(C)cc(C)cc2[nH]c1=O)C1CCCC1 (stereo unspecified) | 8.9µM | n | n | n | n
CCCCN(CCCC)S(=O)(=O)c1ccc(N2CCCC2=O)c([N+](=O)[O-])c1 | x | x | x | x | 15µM
CCCN(CCC)c1nc(N)nc(-c2cc(Cl)ccc2OC)n1 | n | n | 16µM | n | n
